Consider 40 compounds from PubChem BioAssay (NCI).

The panel holds about 83,000 compounds, 20% with a hit somewhere; the sample as a whole holds those more often.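 The test compound was applied at a single concentration to cells in 96-well plates for 48 hours, and percent growth was recorded.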 Activity calls are given as the source filed them.

The experiment relates to SW-620 colon. The experiment in a line: NCI-60 one-dose screen, 48 h (100 = growth as untreated, 0 = no growth, -100 = all killed). Conditions: 10 µM unless noted. As to the method:
Growth inhibition of the SW-620 human tumor cell line is measured as a screen for anti-cancer activity. Cells are grown in 96 well plates and exposed to the test compound for 48 hours. Compounds are tested at a single concentration, which is 10^-5 M for most compounds. The reported endpoint is percent growth (GI% or GIPRCNT), where numbers from 0 - 100% represent growth inhibition, and numbers from -100% - 0 represent cell death. For example, a value of 40 represents 60% growth inhibition. A value of 0 means no net growth occurred over the course of the experiment. A value of -40 indicates 40% of cells at the beginning of the experiment died by the end of the experiment. A value of -100 means all cells are dead at the end of the experiment.
NCI-60 Human Tumor Cell Lines Screen was performed using the standard one-dose NCI protocol, which is described in more detail at https://dtp.cancer.gov/discovery_development/nci-60/default.htm.
Compounds with GIPRCNT values below 10 were considered active. Activity score was based on GIPRCNT using the following formula: […]
Score is 0 for GIPRCNT values of 100 or above, 50 for GIPRCNT values of 0, and 100 for GIPRCNT values of -100.
Consider `CCCCCOC(=O)c1cccc(NC(=O)CN(CC)CC)c1`, for which the growth is 105% (inactive).

For the compound `COC(=O)/C(=C\c1ccc(OC)cc1)C(=O)N1c2ccccc2Sc2ccccc21`, the growth is 33.6% (inactive).

On to `CCOC(=O)Cc1csc2nc(-c3ccccc3)nn12`, for which the growth is 98.5% (inactive).

As for `O=C1Nc2ccccc2/C1=N/N=C/c1ccc(OC2OC(CO)C(O)C(O)C2O)cc1` (stereo not given), the growth was 101% (inactive).

Regarding `CC1=CC(=O)C(C(C)C)=CC1=Nc1cc(Br)c(O)c(Br)c1`, the growth is 27.3% (inactive).

With `OC(c1cccc(OCc2ccccc2)c1)c1nnc(-c2ccccc2)o1` (stereo not given), the growth was 104% (inactive).

As to `Cc1ccc(S(=O)(=O)Nc2sccc2-c2nc(-c3ccccc3)no2)cc1`, the growth was 97% (inactive).

Regarding `CN1CCN(C(=O)[C@]23CCC(C)(C)C[C@@H]2C2=CC[C@@H]4[C@@]5(C)Cc6c([nH]c7ccccc67)C(C)(C)[C@@H]5CC[C@@]4(C)[C@]2(C)CC3)CC1`, the growth is 96.4% (inactive).

Regarding `COc1ccc(OC)c(/C=C2\COc3ccc(O)c(O)c3C2=O)c1`, the growth is 9.79% (active).

In the case of `CCOC(=O)C(O)C(O)(c1ccccc1)c1ccccc1` (stereo not given), the growth was 109% (inactive).

For the compound `COc1ccc(Cn2cnc3cc(C(=O)Nc4cccc5ccccc45)ccc32)c(OC)c1`, the growth is 22.7% [30 µM] (inactive).

Consider `C=CCN1C(=O)[C@]2(SC1=S)[C@H](c1cccc(Cl)c1)CN(C)[C@]21C(=O)NC2C=CC(Cl)=C[C@H]21` (stereo not given in full), for which the growth was 30.8% (inactive).

As for `Clc1ccc2c(NCCCN3CCN(c4nc(N5CCOCC5)nc5ccccc45)CC3)ccnc2c1`, the growth was -20.3% (active).

On to `O=[N+]([O-])c1ccccc1C(O)Cc1ccc2ccccc2n1` (stereo not given), for which the growth was 96.7% (inactive).

`O=C(NC(=S)Nc1ccc(-c2nc3ccccc3[nH]2)cc1)c1ccc2ccccc2c1`: the growth was 34.2% (inactive).

In the case of `O=C1Nc2ccccc2/C1=N/N=C/c1ccsc1`, the growth is 97.8% (inactive).

On to `COc1ccc2c(c1)/C(=C\c1sc(=S)[nH]c1O)C(C(=O)O)=N2`, for which the growth was 95.2% (inactive).

Turning to `c1ccc([P+](CCCc2n(Cc3ccc4ccccc4c3)c3ccccc3[n+]2Cc2ccc3ccccc3c2)(c2ccccc2)c2ccccc2)cc1`, the growth was 35.2% (inactive).

For the compound `Cc1ccc(S(=O)(=O)NN/C(N)=N\S(=O)(=O)c2cc(C)c(Cl)cc2SCc2ccccc2)cc1`, the growth was 96.6% (inactive).

In the case of `COc1cc(C(=O)Nc2cc(O)c(CC=C(C)C)c(O)c2)cc2c1O[C@]1(C)CC[C@@H](O)C(C)(C)[C@H]1C2`, the growth was 7.03% (active).

Take `Cn1c(NCCc2ccc(O)c(O)c2)nc2c1c(=O)n(Cc1ccc(Cl)cc1)c(=O)n2C`: the growth was 75.9% (inactive).

As to `CCCCNCC(=O)Nc1ccc(C(=O)OCC)cc1`, the growth was 105% (inactive).

As to `COc1ccc(C2CC(c3cnccn3)=NN2)cc1OC` (stereo not given), the growth was 109% (inactive).

For the compound `C=CCO[C@H]1CO[C@H]2[C@@H]1OC[C@@H]2Oc1ccc(Nc2ccnc(Nc3ccc(O[C@H]4CO[C@H]5[C@@H]4OC[C@@H]5OCC=C)c(Cl)c3)n2)cc1Cl`, the growth is -58.9% (active).

Turning to `COc1ccc(-c2cc(-c3cc(OC)ccc3O)[nH]c(=O)c2C#N)cc1`, the growth was 34.4% (inactive).

For the compound `O=c1cc(-c2ccc(OCc3ccccc3)cc2)oc2c(I)c(OCc3ccccc3)cc(OCc3ccccc3)c12`, the growth was 106% (inactive).

Regarding `CN(C)CCC(O)(Cc1ccccc1)c1ccccc1` (stereo not given), the growth is 114% (inactive).

With `O=C1C=CC(=Nc2cc(Br)c(O)c(Br)c2)C=C1`, the growth is 46.4% (inactive).

Turning to `CO[C@H]1/C=C/O[C@@]2(C)Oc3c(C)c(O)c4c(c3C2=O)C(=O)C(/C=N/N(c2ccccc2)c2ccccc2)=C(NC(=O)/C(C)=C\C=C\[C@H](C)[C@H](O)[C@@H](C)[C@@H](O)[C@@H](C)[C@H](OC(C)=O)[C@@H]1C)C4=O`, the growth is 2.36% (active).

For the compound `Cc1nc(Nc2ccc(N)cc2)c2ccccc2n1`, the growth is 99% (inactive).

Consider `O=C1/C(=C/c2ccccc2[N+](=O)[O-])COc2ccc(O)c(O)c21`, for which the growth is -38.7% (active).

As for `CC1(C)CC(=O)c2c(ccc(C(=O)C[C@H](N)CO)c2N)O1`, the growth is 7.48% (active).

With `Cc1nc2ccc(C(=O)NCc3cc(C(=O)O)c(C)o3)cc2nc1C`, the growth was 99.3% (inactive).

Turning to `COc1cc2nc(Nc3ccc(F)cc3)nc(N)c2cc1OC`, the growth was 103% (inactive).

Consider `COc1ccc(/C=C2\COc3ccc(O)cc3C2=O)cc1OC`, for which the growth is 10.6% (inactive).

As to `CCCCC1COc2cccc3c(SCC(=O)N(C)c4cccc(Cl)c4)cc[n+]1c23` (stereo not given), the growth is 110% (inactive).

On to `O=C(Nc1ccccn1)[C@H](O)[C@@H](O)C(=O)N1CCOCC1`, for which the growth was 110% (inactive).

On to `CC[C@@H](C[C@H](CCO)c1ccccc1)c1cc2ccccc2o1`, for which the growth is 89.6% (inactive).

Take `CCNCCNc1cc(-c2ccc(C(F)(F)F)cc2)c(C#N)c2nc3cc(Cl)c(Cl)cc3n12`: the growth is -81.8% (active).

Consider `NC(N)=N/N=C(/c1ccccc1)c1ccccc1F`, for which the growth is 40% (inactive).
